The values below come from PubChem BioAssay AID1569 (National Center for Advancing Translational Sciences (NCATS), 2009).

SMILES strings stand for the structures. Inconclusive results are not listed. Unmarked numbers belong to inactive results. Calls of active or inactive are those of the source. Calls follow the shape of the dose curve; as a rule, active = well fitted inhibition curve with a large enough effect; inconclusive = small, poorly fitted or top-dose-only effect, or effect the other way, or another doubt; inactive = no such curve, though single readings can be large or run the other way.
Potency is read from the fitted curve at half-maximal effect.

A short description of this assay: Confirmation Concentration-Response Assay for lipid storage modulators. Also: nearly all actives have a fitted effect of over 80% in size.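 As to activity change, negative = inhibition: -100% = full block of lipid deposition by 20 µM Triacsin C.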 The conditions noted are these: Drosophila S3 cells, lipid droplet BODIPY/CellTracker ratio, 18-24 h; series mostly up to 46.1 µM; activity change, negative = inhibition: at the top concentration. A digest of the protocol: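 Cells at 5,000/well received compound as a titration plus oleic acid (added as 400 uM solution) and were incubated 18–24 h at 24 °C. BODIPY 493/503 lipid signal and CellTracker Red cell count were read by 488-nm laser-scanning cytometry. Activity was normalised to 20 uM Triacsin C.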
For the molecule `CCOc1ccc(CCNC(=O)COC(=O)/C=C/c2ccc(OCC#N)c(OC)c2)cc1OCC`, the Potency was 3150 nM (active).

For `N#Cc1ccsc1NC(=O)CN1CCN(S(=O)(=O)c2cc(Cl)ccc2Cl)CC1`, the Potency was 2500 nM (active).

On to `COC(c1ccccc1)c1nnc(CCC(=O)NC2C3CC4CC(C3)CC2C4)o1` (configuration not stated), for which the Potency is 5600 nM (active).

For the molecule `O=C(COC(=O)c1ccc(CO)cc1)NCc1cccs1`, the “activity change, negative = inhibition” value was 16.4%.

As to `CCOc1ccc(CCNC(=O)COC(=O)c2ccc(OC(C)C)cc2)cc1OCC`, the Potency is 158 nM (active).

Take `CCCc1ccc(-c2csc(NC(=O)Cc3cccs3)n2)cc1`: the Potency was 1580 nM (active).

In the case of `Cc1ccc(NCc2ccc(O)c3ncccc23)cc1`, the “activity change, negative = inhibition” value is 11%.

Take `CC(C)(C)c1cc[n+](C2=C([O-])c3ccccc3C(=O)/C2=N\S(=O)(=O)c2cccs2)cc1`: the Potency was 28100 nM (active).

As for `CCOc1ccc(CCNC(=O)COC(=O)COc2cc(C)cc(C)c2)cc1OCC`, the “activity change, negative = inhibition” value was 12.7%.

In the case of `CCOC(=O)C1CCN(C(=O)C2(NC(=O)Nc3ccc(F)cc3F)CCCCC2)CC1`, the Potency was 1770 nM (active).

On to `COc1ccc(/C=C(/NC(=O)c2cccs2)C(=O)Nc2ccc(C)cc2)cc1OC`, for which the Potency is 250 nM (active).

As to `COC(=O)c1cc(C)sc1NC(=O)C1CC(=O)NN1Cc1ccccc1` (configuration not stated), the Potency was 1410 nM (active).

For the molecule `CC(=O)N1CCN(C(=O)C2(NC(=O)Nc3ccc(C)cc3)CCCCC2)CC1`, the “activity change, negative = inhibition” value was 9.61%.

With `COc1ccc(CCNC(=O)CCc2ccc(S(=O)(=O)NC(C)C)cc2)cc1OC`, the “activity change, negative = inhibition” value is 26%.

Regarding `CCOC(=O)C1CCN(C(=O)C2(NC(=O)Nc3ccccc3Cl)CCCCC2)CC1`, the Potency is 628 nM (active).

For the molecule `CCCCCCCCn1c(=O)c(C(=O)OC)c(N)c2ccccc21`, the Potency was 7910 nM (active).

Take `CCOc1ccc(CCNC(=O)COC(=O)CCc2cc(OC)c(OC)c(OC)c2)cc1OCC`: the “activity change, negative = inhibition” value was -28%.

Regarding `CN(Cc1cccc(F)c1)C(=O)c1ccc2c(=O)n3c(nc2c1)CCC3`, the “activity change, negative = inhibition” value is -8.33%.

Consider `CCOc1ccc(CCNC(=O)CN2CCN(Cc3ccccc3C)C2=O)cc1OCC`, for which the “activity change, negative = inhibition” value is -49.3%.

With `Cc1ccc(-c2noc(C3CCCN(C(=O)c4ccccc4Br)C3)n2)cc1` (configuration not stated), the “activity change, negative = inhibition” value was -18.5% [at 30.7 µM].

For the molecule `Cc1ccccc1-n1ncc(C(C)NC(=O)c2ccco2)c1C` (configuration not stated), the Potency was 396 nM (active).

On to `COc1ccc(CC(=O)NCCc2ccc(OC)c(OC)c2)cc1`, for which the “activity change, negative = inhibition” value was 12.7%.

Consider `COc1ccc(CCNC(=O)CCC(=O)c2cccs2)cc1OC`, for which the “activity change, negative = inhibition” value is 30%.

For `CC(=O)c1cc(-c2ccccc2)n(CC(=O)N2CCC(C)CC2)c1C`, the Potency was 1580 nM (active).

As to `c1ccc(CNc2ncnc3ccccc23)cc1`, the Potency was 12500 nM (active).

Consider `COc1ccc(CCNC(=O)Cn2cccc2C(=O)c2ccccc2C)cc1OC`, for which the “activity change, negative = inhibition” value was -1.33%.

As to `CCCCCCCCCCCCCCCCn1cc[n+](C)c1`, the Potency was 3150 nM (active).

Consider `COc1ccc(CCNC(=O)COc2cc(O)c3c(c2)OC(C)(C)CC3=O)cc1OC`, for which the “activity change, negative = inhibition” value was 2%.

With `Cc1ccccc1NC(=O)NC1(C(=O)N2CCC(O)CC2)CCCCC1`, the “activity change, negative = inhibition” value is 12.7%.

Consider `O=C(CCC1CCCN(C(=O)c2ccc3c(c2)OCCO3)C1)NCc1ccccc1F` (configuration not stated), for which the Potency was 2230 nM (active).

For `Cc1ccc(C(C(=O)NC2CCCCC2)N(Cc2ccco2)C(=O)Cc2c[nH]c3ccccc23)o1` (configuration not stated), the Potency was 4450 nM (active).

`COC(=O)c1ccc(C(=O)NC2CCCc3c2cnn3-c2ccccc2F)nc1` (configuration not stated): the Potency was 177 nM (active).

On to `COc1ccc(N=NC2C(=O)N(c3ccccc3)N=C2C)cc1` (configuration not stated), for which the Potency is 14100 nM (active).

For the molecule `COCCCN1C(=O)c2ccc(C(=O)OCC(=O)NCc3ccccc3OC)cc2C1=O`, the “activity change, negative = inhibition” value was 24.1%.

With `Cc1cnc(NC(=O)CSc2ncc(-c3ccccc3)n2Cc2ccco2)s1`, the “activity change, negative = inhibition” value is 8.73%.

Regarding `CCN(CC(=O)Nc1c(F)cccc1F)C(=O)CCCc1c[nH]c2ccccc12`, the Potency was 628 nM (active).

Regarding `COc1cc2c(cc1NC(=S)NC(=O)c1c(OC)cccc1OC)oc1ccccc12`, the Potency is 2170 nM (active).
